In all, about 48,000 compounds went through this assay and about 13,000 (27%) showed an effect of 50% or more. The list shows a part of the results.
Tested on: Wolbachia pipientis
Assay: Anti-Wolbachia Cell-Based Screen
Assay type: functional
Design: scale not given: in the data most compounds retested in dose-response had high values
Conditions: 5 µM

Structure (SMILES) | Percent Effect
CSc1nnc(CC2CCN(C(=O)COc3cccnc3)CC2)n1C | 8.261%
COC(=O)c1cccc(-c2c[nH]c(C)n2)c1 | -9.245%
CN(CCC(O)c1ccccc1)Cc1ccccc1C#N (centres undefined) | 111.8%
CC(=O)N[C@@H]1CN(Cc2nnc(-c3ccccc3)o2)C[C@H]1C(C)C | 0.5134%
CNC(=O)[C@@H]1C[C@@H](NC(=O)Cc2nonc2C)CN1Cc1sccc1C | 27.67%
Cc1cc(CN(C)C(=O)NC2CCS(=O)(=O)C2)no1 (centres undefined) | 4.321%
CCS(=O)(=O)NCCCNc1ncnc2cc(F)c(F)cc12 | -7.857%
Cc1ccc(CNC(=O)Nc2nncs2)cn1 | 108.3%
COc1ccc(-c2n[nH]cc2CN(C)CCCN2CCOCC2)c(F)c1 | 4.429%
O=C(CC1CCCC1)NCCn1ccc(-c2ccccn2)n1 | -10.47%
Fc1ccc(OCc2noc(CN3CCc4cncnc4C3)n2)cc1 | -13.93%
O=C(c1cscn1)N(CCCO)S(=O)(=O)c1cccs1 | 7.908%
CCC(C)N1Cc2c(C(=O)N3CCOCC3)nn(C)c2C1.O=C(O)C(F)(F)F (centres undefined) | 101.3%
CN(C)S(=O)(=O)N1CCCC(C)(c2ncc(C(N)=O)s2)C1 (centres undefined) | 191.5%
CN(C)c1ncc(-c2cc(C(=O)O)n(CC3CC3)c2)cn1 | 1.495%
Cc1cnccc1CN(C)C1CCN(c2ncnc3[nH]cnc23)CC1 | -3.937%
CCN(CC)CC(=O)N1CCCCC1c1nc(C)cs1 (centres undefined) | 131.2%
Cc1cc(N(C)C)nc(N2CCN(C(C)c3nc(C)no3)CC2)n1 (centres undefined) | 5.095%
CC(CCN(C)C)NC(=O)N1CCSC(C)(C)C1 (centres undefined) | -16.4%
Cc1ccc(NC(=O)NC(C)C(=O)N2CCS(=O)(=O)CC2)cc1 (centres undefined) | -2.937%
O=C(NCC1=CCCCC1)C(c1cccnc1)N1CCOCC1 (centres undefined) | -8.257%
CCOc1ccc(-c2ccnc(C3CC3)n2)cc1C(=O)O | 5.09%
CCN(CC)C(=O)[C@@H]1C[C@H](NC(=O)c2cccn2C(C)C)CN1C | 0.9655%
Cc1cc(C(=O)N2CC[C@H](OCC3CC3)[C@@H]2Cc2cccnc2)no1 | -4.828%
Cc1nccn1-c1ccc(C(C)NCc2ncc[nH]2)cc1 (centres undefined) | -20.7%
CC(C)(C)c1ncc(CNc2ccccc2Cn2cncn2)s1 | 1.316%
Cc1csc2c(C3CCN(CCOc4ccccc4F)CC3)nc(C)n12 | 93.69%

Structure (SMILES) | Percent Effect
CC(=O)N1CCC(C(=O)N2CCC(=Cc3cccc(F)c3)CC2)CC1 | 0.4533%
CCc1ccc(C(=O)O)cc1S(=O)(=O)Nc1c(C)ccn(C)c1=O | 6.747%
Cc1cc(=O)[nH]c(=O)n1COCCOCc1ccccc1 | 87.63%
CC(=O)N(C)CC(=O)Nc1cccc(N2CCN(CC3CC3)CC2)c1 | -2.755%
O=C(Cc1cccs1)N1C[C@@H]2CN(Cc3ccoc3)CCO[C@@H]2C1.O=C(O)C(F)(F)F | -6.419%
CSCC(=O)N(C)Cc1cnn(-c2ccc(F)cc2)c1 | -3.16%
Cc1ncc(C(=O)N2C[C@H](CO)C[C@H](CN3CCOCC3)C2)c(=O)[nH]1 | -13.12%
CCN(CC)CCn1c(NC(=O)c2scnc2C)nc2ccccc21 | 105.9%
CC(=O)NCC(=O)N1CCc2c(CN(C)C)nn(C(C)C)c2C1 | -2.95%
CCn1cnnc1CNC(=O)Cc1ccc2c(c1)OCCO2 | 101.5%
CC(C)NC(=O)C1CCc2nnc(CNC(=O)C3CC3)n21 (centres undefined) | 113.3%
CC(C)(C)NC(=O)C1CSCN1S(=O)(=O)c1ccccc1S(C)(=O)=O (centres undefined) | 4.107%
Cc1oc(C(C)C)cc1C(=O)N1C[C@H]2CC[C@@H]1CN(C(=O)N(C)C)C2 | -18.45%
CNC(=O)C1(c2cnccn2)CCCN1C(=O)c1ccccc1OC (centres undefined) | 2.763%
Fc1cccc(CN2CCC(c3noc(-c4ccncc4)n3)CC2)c1F | 205.5%
CSCC(=O)N1CCOC(c2nc(C(C)(C)C)n[nH]2)C1 (centres undefined) | 103.9%
Cc1nc(C)n(CC2CCCN(CCC(=O)Nc3cc(C)on3)C2)n1 (centres undefined) | 101.8%
Cc1nc(COc2ccc(N(C)S(C)(=O)=O)cc2)sc1C | 78.79%
Cc1n[nH]cc1CNC(C)c1cccc(N2CCCC2=O)c1.Cl (centres undefined) | 3.207%
COc1ccc(F)cc1CSCC(=O)N(C)CCC#N | -1.773%
O=C(c1ccno1)N1CCC2(CC(=O)N(c3ccc4c(c3)OCO4)C2)C1 (centres undefined) | -9.598%
CN(C)[C@@H]1CN(C(=O)c2cc3cccc(F)c3[nH]2)C[C@H]1O | 116.9%
COc1ccc(Cl)cc1NCC(=O)N(Cc1ccncc1)C1CC1 | 10.17%
COCC(C)(C)NS(=O)(=O)C1CS(=O)(=O)c2ccccc21 (centres undefined) | 12.05%
CC(C)N(C)C(=O)c1ccc(CNc2ncc(C#N)cc2Cl)cc1 | -8.928%
COc1ncc(C(=O)NCc2ccccc2)cn1 | -10.01%
CN(C)S(=O)(=O)N1CCCC(CCC(=O)Nc2ccc(Cl)cc2)C1 (centres undefined) | 1.788%

Source: ChEMBL document CHEMBL3988442, “University of Dundee, Small-Polar-MMV Screening Library” (2021)
